Measurements taken from publication PMC5540273 (PLoS ONE, 2017).

Key:
Settings in all cases: concentration: 1 μM, replicates: in singlicate; n = 1
EPHB2 = test system: EPHB2
EPHB3 = test system: EPHB3
EPHB4 = test system: EPHB4
EPHB6 = test system: EPHB6
ERBB2 = test system: ERBB2
ERBB3 = test system: ERBB3
ERBB4 = test system: ERBB4
ERK1 = test system: T1, ERK1
T1 construct: gene MAPK3

ERK2 = test system: T2, ERK2
T2 construct: gene MAPK1

ERK3 = test system: T3, ERK3
T3 construct: gene MAPK6

ERK4 = test system: T4, ERK4
T4 construct: gene MAPK4

ERK5 = test system: T5, ERK5
T5 construct: gene MAPK7

ERK8 = test system: T6, ERK8
T6 construct: gene MAPK15

ERN1 = test system: ERN1
FAK = test system: T7, FAK
T7 construct: gene PTK2

FER = test system: FER
FES = test system: FES
FGFR1 = test system: FGFR1
FGFR2 = test system: FGFR2
FGFR3 = test system: FGFR3
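Note: KINOMEscan kinase panel screen.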

Row | Compound | %Inh (EPHB2) [%] | %Inh (EPHB3) [%] | %Inh (EPHB4) [%] | %Inh (EPHB6) [%] | %Inh (ERBB2) [%] | %Inh (ERBB3) [%] | %Inh (ERBB4) [%] | %Inh (ERK1) [%] | %Inh (ERK2) [%] | %Inh (ERK3) [%] | %Inh (ERK4) [%] | %Inh (ERK5) [%] | %Inh (ERK8) [%] | %Inh (ERN1) [%] | %Inh (FAK) [%] | %Inh (FER) [%] | %Inh (FES) [%] | %Inh (FGFR1) [%] | %Inh (FGFR2) [%] | %Inh (FGFR3) [%]
1 | FC(F)(F)c1cc(Nc2nccc(-c3c(-c4ccc(Cl)cc4)nn4ncccc34)n2)ccc1Cl [GW829351] | 0 | 0 | 0 | 0 | 0 | 0 | 45 | 0 | 0 | 0 | 0 | 0 | 0 | 0 | 0 | 0 | 0 | 0 | 0 | 0
2 | Nc1nc(-c2ccccn2)c(-c2ccnc3ccccc23)s1 [GW548057] | 14 | 14 | 0 | 27 | 53 | 31 | 11 | 0 | 0 | 10 | 31 | 4 | 0 | 14 | 0 | 8 | 0 | 0 | 0 | 16
3 | c1ccc(-c2ccc3c(-c4ccnc(Nc5ccc6c(c5)OCCO6)n4)cnn3n2)cc1 [GW818941] | 3 | 13 | 10 | 0 | 21 | 15 | 0 | 11 | 6 | 0 | 0 | 0 | 92.7 | 0 | 6 | 23 | 0 | 18 | 0 | 15
4 | COC(=O)c1cccc(NC(=O)NCCNc2ccnc(Nc3ccc(F)cc3)n2)c1 [GSK1379883] | 0 | 21 | 6 | 4 | 14 | 15 | 28 | 0 | 11 | 0 | 4 | 0 | 0 | 21 | 0 | 19 | 7 | 0 | 43 | 15
5 | CCC(CC)(CC)n1cnc2c(N)ncnc21 [SKF-97620] | 0 | 18 | 0 | 9 | 20 | 46 | 32 | 0 | 0 | 0 | 0 | 0 | 1 | 26 | 0 | 0 | 10 | 17 | 100 | 0
6 | Cl.Cn1ccc(-c2cccc(Nc3ccnc4cc(-c5nccs5)ccc34)c2)n1 [GW525701] | 0 | 9 | 47 | 94.2 | 53 | 64 | 45 | 0 | 0 | 0 | 9 | 0 | 0 | 0 | 0 | 8 | 22 | 0 | 0 | 11
7 | CC(C)(C)c1ccc(-n2cnc3c(N)ncnc32)cc1 [SKF-97263] | 17 | 31 | 15 | 9 | 29 | 0 | 0 | 7 | 0 | 0 | 0 | 0 | 48 | 6 | 0 | 13 | 13 | 12 | 20 | 15
8 | CS(=O)(=O)CCNCc1ccc(-c2ccc3ncnc(Nc4ccc(OCc5ccccc5)c(Cl)c4)c3c2)o1.Cl [GW574783] | 0 | 18 | 8 | 28 | 100 | 69 | 90.8 | 4 | 0 | 0 | 0 | 0 | 15 | 0 | 11 | 14 | 0 | 0 | 0 | 12
9 | C[C@H]1CC[C@@H](C(=O)Nc2ccccc2)CN1c1cc(-c2ccc3c(N)n[nH]c3c2)nc(N)n1 [GSK2283293] | 0 | 24 | 12 | 13 | 25 | 0 | 39 | 0 | 2 | 4 | 29 | 0 | 0 | 0 | 0 | 3 | 9 | 0 | 5 | 0
10 | CC(=O)Nc1n[nH]c2ncc(-c3ccccc3)cc12 [SB-548492] | 0 | 16 | 14 | 36 | 0 | 0 | 29 | 12 | 11 | 1 | 0 | 0 | 60 | 0 | 0 | 4 | 25 | 4 | 0 | 10
11 | O=C(Nc1ccccc1)Nc1ccc(Oc2ccc3nccn3n2)cc1 | 0 | 7 | 7 | 0 | 24 | 0 | 0 | 0 | 0 | 0 | 0 | 1 | 14 | 100 | 0 | 0 | 0 | 0 | 8 | 15
12 | N#Cc1ccc(Oc2ccc(Nc3ncnc4cc[nH]c34)cc2Cl)cc1 | 8 | 21 | 24 | 33 | 79 | 9 | 76 | 0 | 6 | 0 | 17 | 20 | 12 | 8 | 8 | 0 | 17 | 9 | 1 | 8
13 | Clc1cc(Nc2ncnc3cc[nH]c23)ccc1OCc1ccccn1 | 15 | 21 | 25 | 35 | 100 | 24 | 73 | 0 | 18 | 0 | 27 | 13 | 6 | 47 | 8 | 1 | 22 | 5 | 8 | 17
14 | Nc1nc(-c2ccc3c(N)n[nH]c3c2)cc(N2CCC[C@@H](C(=O)Nc3ccccc3)C2)n1.O=C(O)C(F)(F)F.O=C(O)C(F)(F)F [GSK2288359] | 0 | 5 | 1 | 29 | 0 | 0 | 2 | 100 | 0 | 18 | 16 | 0 | 0 | 23 | 0 | 0 | 0 | 0 | 0 | 7
15 | C[C@@H]1CCN(C(=O)CO)C[C@@H]1N(C)c1ncnc2[nH]ccc12 | 0 | 0 | 0 | 17 | 19 | 0 | 11 | 0 | 0 | 14 | 19 | 0 | 9 | 0 | 0 | 8 | 0 | 12 | 7 | 0
16 | COc1cc2ncnc(Nc3ccc(OCc4ccccc4Br)c(Cl)c3)c2cc1OC.Cl [GI261590] | 5 | 22 | 31 | 26 | 96.5 | 29 | 100 | 0 | 16 | 0 | 32 | 0 | 0 | 0 | 0 | 18 | 25 | 0 | 38 | 12
17 | CNc1nccc(-c2c(-c3ccc(F)cc3)ncn2C2CCN(C)CC2)n1 [SB-222903] | 0 | 2 | 0 | 0 | 0 | 0 | 2 | 1 | 0 | 0 | 0 | 9 | 6 | 0 | 43 | 0 | 0 | 0 | 0 | 0
18 | O=C(c1ccc(-c2cc(-c3c[nH]nc3-c3ccccn3)ccn2)cc1)N1CCCC1 [GW792479] | 19 | 14 | 17 | 0 | 10 | 57 | 0 | 0 | 32 | 0 | 0 | 23 | 0 | 0 | 47 | 0 | 5 | 3 | 1 | 3
19 | COc1ccc(Nc2nccc(N3CCC(NC(=O)c4cccc(NC(C)=O)c4)C3)n2)cc1 (centres unmarked) [GSK1379732] | 8 | 1 | 11 | 16 | 52 | 30 | 0 | 0 | 0 | 5 | 7 | 0 | 5 | 0 | 0 | 12 | 0 | 0 | 37 | 19
